# PLK1 PBD inh: blocks phosphopeptide binding to human PLK1 polo-box domain; P53350; Plk1 PBD binding of FITC phosphopeptide, fluorescence polarization; Potency, µM, inactives show max response, negative = inhibition, hits mostly inhibitors; actives 2.8% (n = 360,000); AID 720504; note: series mostly up to about 57 µM; nearly all actives have a fitted effect of over 65% in size
# DT40 TDP1 CPT: DT40-hTDP1 cell growth loss with CPT; chicken DT40 Tdp1-/-;hTDP1 cells + 20 nM CPT, ATP luminescence, 48 h; Potency, µM (highest dose often 46.2 µM), without a hit: at the top dose activity change, negative = growth inhibition, hits mostly inhibitors; actives 12% (n = 420,000); note: nearly all actives have a fitted effect of over 55% in size
#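 Chicken DT40 Tdp1-/- cells stably complemented with human TDP1 were seeded at 400 cells/well in medium containing 20 nM camptothecin, exposed to pin-transferred compounds, and grown at 37 °C for at least 48 hr. Viability was read as ATP luminescence.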
# TDP1 block: TDP1 (human) enzyme inhibition; Q9NUW8; recombinant TDP1, AlphaScreen DNA substrate cleavage; Potency, µM (doses to about 130 µM), for inactives: top-dose activity change, negative = inhibition, hits mostly inhibitors; actives 0.28% (n = 350,000); note: nearly all actives have a fitted effect of over 40% in size
#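 Recombinant human Tdp1 (E. coli-expressed, 1 nM final) preincubated with compounds 15 min at room temperature, then 5'-biotin/3'-phosphotyrosine-FITC DNA substrate (15 nM final) added for 5 min. AlphaScreen beads (10 ug/ml final) added 10 min; cleavage lowers signal.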
# VDR inh: vitamin D3 receptor (human) inhibition; P11473; VDR-SRC2-3 peptide fluorescence polarization, 2 h; Potency, µM, for the others: max response, negative = inhibition, most hits filed as inhibitors; actives 0.93% (n = 400,000); AID 504847
# Target sequence (P11473 whole entry, looked up): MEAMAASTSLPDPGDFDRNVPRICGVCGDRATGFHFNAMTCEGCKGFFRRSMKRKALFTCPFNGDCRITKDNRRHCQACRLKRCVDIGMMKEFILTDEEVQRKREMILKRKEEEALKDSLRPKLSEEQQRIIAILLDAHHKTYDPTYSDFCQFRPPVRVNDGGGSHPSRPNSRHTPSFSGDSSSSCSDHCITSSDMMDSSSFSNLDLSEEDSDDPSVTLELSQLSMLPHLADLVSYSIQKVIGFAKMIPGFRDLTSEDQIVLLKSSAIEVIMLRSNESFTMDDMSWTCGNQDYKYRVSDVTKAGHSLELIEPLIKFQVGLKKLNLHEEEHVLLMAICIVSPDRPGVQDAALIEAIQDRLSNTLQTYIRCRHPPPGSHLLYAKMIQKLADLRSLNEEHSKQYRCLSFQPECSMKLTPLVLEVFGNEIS
#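 FP read-out; VDR + SRC2-3 coactivator peptide; 23 nl compound by pintool; 2 h RT incubation; reagents held at 4 deg C, protected from light.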
# GCN5L2 inh: inhibitors of human GCN5L2 histone acetyltransferase. Q92830. GCN5L2 HAT assay, ThioGlo1 CoA-SH fluorescence. Potency, µM (top dose mostly 58.9 µM), inactives show at the top dose activity change, negative = inhibition, actives largely listed as inhibitors. actives 0.21% (n = 390,000). AID 504327
#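 GCN5L2 (20 nM) in 50mM HEPES pH 7.5, 0.1mM EDTA, 0.01% Tween-20 preincubated 15 min with compounds at room temperature. Reaction started with H3(1-25) 75uM, acetyl-CoA 70uM, ThioGlo1 50uM; CoA-thiol fluorescence (Ex340/Em540) read at 0 and 20 min.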
# TDP1 cell noCPT: qHTS for Inhibitors of human tyrosyl-DNA phosphodiesterase 1 (TDP1): qHTS in cells in absence of CPT; Potency, µM (top dose mostly 46.2 µM), inactives show at the highest dose activity change, negative = growth inhibition, hits mostly inhibitors; DT40 Tdp1-/- hTDP1 cells, no CPT, ATP luminescence, 48 h; AID 686978, 2013; actives 15% (n = 420,000); note: nearly all actives have a fitted effect of over 55% in size
#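 Seeded 400 DT40-hTDP1 cells/well (vehicle DMSO, no 20 nM CPT); pinned compounds; ≥48 hr at 37 °C; CellTiter-Glo luminescence as viability measure.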
# An asterisk follows results filed as active; ? = inconclusive; / = not tested or not shown; [ ] = another dose, or the depositor's remark. Compounds with a hit are over-represented: about 18% of the library has one in this group of screens. Calls come from the whole dose curve; as a rule, active = well fitted curve in the direction sought with a large enough effect; inconclusive = small, poorly fitted or top-dose-only effect, or another doubt; inactive = no such curve, though single readings can be large; an effect the other way counts as inactive or inconclusive. % is set by controls: 0 for no effect and ±100 for the full control effect; potency is the fitted concentration of half-maximal effect.
SMILES,PLK1 PBD inh,DT40 TDP1 CPT,TDP1 block,VDR inh,GCN5L2 inh,TDP1 cell noCPT
Cc1cc(C(=O)CN2C(=O)C(=O)N(Cc3ccccc3)C2=O)c(C)n1CC1COc2ccccc2O1 (stereo not given),1%,-27%,0%,5%,-10%,18µM*
CCOC(=O)CC1(NC(=O)C2CCC(=O)N(Cc3ccccc3F)C2)CCCCC1 (stereo not given),27µM*,?,0%,?,-1%,?
C[C@H](CO)N1C[C@H](C)[C@@H](CN(C)C(=O)Nc2ccc(C(F)(F)F)cc2)Oc2c(cccc2N(C)C)C1=O,-19%,?,0%,-7%,-5%,23µM*
Cc1ccc2c(c1)cc(C(=O)Nc1ccc(F)cc1F)n2C,/,?,4%,9%,1%,7.3µM*
CCOC(=O)c1c(C)n(S(=O)(=O)c2ccc(C)cc2)c2ccc(O)c(C(=O)O)c12,-27%,-4%,2%,-5%,-4%,1%
CN(C)S(=O)(=O)c1cccc(COc2cccnc2[N+](=O)[O-])c1,30µM*,-13%,-7%,?,-3%,?
O=C(NC(=S)Nc1ccc(S(=O)(=O)Nc2ncccn2)cc1)c1ccc(Br)cc1,11µM*,?,3%,0%,2%,-30%
CCOc1ncccc1C(=O)OCC(=O)c1ccc(F)cc1,17µM*,?,5%,?,-6%,?
C[C@@H]1CCCCO[C@H](CN(C)C(=O)CCC(F)(F)F)[C@@H](C)CN([C@H](C)CO)C(=O)c2cc(NC(=O)c3ccncc3)ccc2O1,-22%,?,/,/,/,?
COc1cccc(C(=O)NC(=O)Nc2ccc(-n3nc(C(F)(F)F)cc3C(F)(F)F)cc2)c1,/,-15%,3%,-2%,-4%,-13%
CCCS(=O)(=O)NC(=O)C1(C)CCCN(C(=O)c2cccc(C(F)(F)F)c2)C1 (stereo not given),-2%,-27%,/,/,/,-20%
CCN(CC)CCOc1ccc(-c2c(C)c3c(ccc4ccccc43)oc2=O)cc1,-9%,-20%,/,/,/,-41%
c1ccc2c(c1)CC(N1CCN(c3cccc4c3OCCO4)CC1)C2,/,/,10%,11%,-3%,/
CC(=O)c1ccc(NC(=O)c2ccc(-c3nc(CSc4ccc(C)cc4)c(C)o3)cc2)cc1,/,?,6%,-2%,-20%,?
COc1cccc(OCCOCC(O)CN2CCN(Cc3ccc(Cl)cc3)CC2)c1 (stereo not given),-12%,-26%,4%,1%,-5%,?
Cc1ccc(NC(=O)c2ccc(F)c(S(=O)(=O)NCCc3ccccc3)c2)cc1F,/,21µM*,5%,12%,-5%,23µM*
COC(=O)[C@@H]1[C@@H](O)[C@]2(O)c3ccccc3O[C@]2(c2ccccc2)[C@H]1c1ccccc1,/,/,9%[21 µM],/,/,/
CCOC(=O)c1cc2c(C)n(-c3ccc(OCC)cc3)c(C)c2ccc1=O,-8%,26µM*,10%,-8%,-23%,15µM*
C#CCOCCOCCOCCNc1nc(N2CCN(C(=O)CCCCCCCCCCNC(=O)[C@H](CO)n3cc(CCCSC)nn3)CC2)nc(N2CCN(C(=O)CCCCCCCCCCNC(=O)[C@H](CCCCN)n3cc(C[C@@H](C)CC)nn3)CC2)n1,/,/,/,/,-9%,/
CN1C(=O)/C(=C\C(=O)c2cccs2)c2ccccc21,17µM*,13µM*,9%,28µM*,2%,9.2µM*
CCS(=O)(=O)N1Cc2ccccc2CC1C(=O)NCc1cccc(OC)c1 (stereo not given),-2%,14%,3%,-3%,-4%,1%
CC(C)(C)NS(=O)(=O)c1ccc(NC(=O)C2CC(=O)N(CCc3ccc(F)cc3)C2)cc1 (stereo not given),-18%,7%,0%[0.0935 µM],-5%,-21%,-5%
CC(=O)c1ccc(O)c(CC=C(C)C)c1O,0%,-28%,/,-10%,/,?
COc1cc2c(cc1NC(=O)CSc1nc3cc(Cl)ccc3s1)oc1ccccc12,-18%,?,5%,1%,0%,12µM*
CCC(C)(C)n1nnnc1C(c1cccs1)N1CCCCC1 (stereo not given),1%,?,6%,?,-3%,18µM*
SMILES,PLK1 PBD inh,DT40 TDP1 CPT,TDP1 block,VDR inh,GCN5L2 inh,TDP1 cell noCPT
CC(=O)Nc1ccc(NC(=O)C(=O)NCC(c2ccco2)N2CCc3ccccc3C2)cc1 (stereo not given),-5%,16µM*,/,-17%,2%,21µM*
Cc1ccc2sc(N(CCCN(C)C)C(=O)c3nc4ccccc4s3)nc2c1C,-1%,13µM*,5%,20%,3%,6.5µM*
CC(=O)Oc1ccccc1C(=O)N(C1CCCCC1)C1CCCCC1,-3%,23µM*,/,3%,-3%,13µM*
COc1ccc(C(CNC(=O)c2ccc(F)cc2)N2CCCC2)cc1 (stereo not given),/,-28%,5%,13%,-3%,-29%
COc1ccc(-c2nn(-c3ccccc3)cc2/C=C/C(=O)N(C)CC(=O)Nc2cccc(F)c2)cc1OC,4%,?,/,3%,/,?
COc1ccc(-c2[nH]c(-c3cccc(OC)c3)nc2SCC(=O)Nc2ccc3c(c2)OCO3)cc1,/,16µM*,8%,17%,-7%,?
CCn1c(=NC(=O)c2ccc3c(c2)OCCO3)sc2c(C)ccc(OC)c21,/,?,3%,8%,-10%,23µM*
CN(c1ccc(F)cc1)S(=O)(=O)N1CCCC(C(=O)NCCc2ccccc2)C1 (stereo not given),/,21µM*,-5%,11%,-6%,?
CCc1nc2c(OCc3ccc(Cl)cc3)cccn2c1N(C)C(=O)c1ccc2c(c1)OCO2,-2%,?,/,/,/,?
CC(=O)c1cccc(OCC(O)CN2CCN(S(=O)(=O)c3c(F)cccc3F)CC2)c1 (stereo not given),19µM*,?,/,-26%,-3%,?
CC1(C(=O)NS(=O)(=O)c2ccc3c(c2)CCO3)CCN1C(=O)CCC1CCCC1 (stereo not given),-5%,-9%,/,/,/,3%
COc1cccc(/C=N/NC(=O)C(=O)NCc2ccco2)c1OC,2%,0%,8%,-5%,2%,-9%
Cc1oc(-c2ccccc2F)nc1Cn1c(SCc2cccc(C(F)(F)F)c2)nc2ccncc21,/,?,0%,5%,0%,?
Cc1ccc(C)c(OCC(=O)N/N=C/c2c(C)nn(-c3ccccc3)c2Cl)c1C,-6%,15µM*,0%,-1%,1%,7.3µM*
